Assay outcomes (PubChem BioAssay)
ABHD5 PLIN5 PPI = blocks binding of human ABHD5 to perilipin-5; 0.78% of 360,000 active; inhibition, % at 4 µM; Q00G26+Q8WTS1; Split G. princeps luciferase complementation, luminescence, 4 h;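 active = inhibition above the mean inhibition across every tested compound plus 3 SD, cut at about 22% in these data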
TRPM1 prom inh = inhibitors of MITF-driven TRPM1 promoter in melanoma cells; SK-MEL-5 TRPM1 promoter luciferase, 24 h; inhibition, % at 12.5 µM; 0.83% of 330,000 active; AID 488899;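 active = mean inhibition across replicates of 60% or more, whatever share of single replicates reaches that level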
KKLEB cytotox = counter-screen for CF NF-kB inhibitors: cytotoxicity; KKLEB CF airway cells viability, ATPlite luminescence, overnight; hits give low values; cells stimulated with P. aeruginosa culture filtrate; activity change (cytotoxicity), % at 5 µM; 0.36% of 360,000 active;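 active = corrected activity change at or below -50% at 5 µM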
HIF-2a block = HIF-2a inhibition | 786-0 RCC cells HIF-2a reporter, luciferase luminescence, overnight | inhibition, % at 18.8 µM | 0.72% of 360,000 active;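 active = inhibition of the luminescence signal of 40% or more relative to plate controls, in a single-dose primary screen at 18.75 µM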
CF NFkB block = cystic fibrosis NF-kB activation inhibition; KKLEB NF-kB-GFP reporter, PAF-induced, GFP fluorescence overnight; inhibition, % at 5 µM; 0.86% of 360,000 active;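 active = at least 50% inhibition at 5 µM, scaled per plate between neutral and stimulator controls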;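 also: PAF is a Pseudomonas aeruginosa culture filtrate used as stimulus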
Peg3 prom inh = Peg3 promoter activity inhibition; HeLa PEG-Prom luciferase reporter, luminescence, overnight; inhibition, % at 20 µM; 1.7% of 360,000 active; AID 588405;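 active = inhibition of at least 50% at 20 µM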
ABHD5-PLIN5 conf = ABHD5-PLIN5 interaction inhibition, confirmed. shares compounds with ABHD5 PLIN5 PPI. biochemical ABHD5-PLIN5 interaction, luminescence. inhibition, % at 4 µM. 67% of 2,200 active; in the data active = inhibition above about 23%
HNF4 split-luc = HNF4 split-luciferase signal hit, counter-screen. shares compounds with ABHD5 PLIN5 PPI. HNF4 dimerization, luminescence, biochemical. inhibition, % at 4 µM. 77% of 2,200 active. AID 651674;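 active = mean inhibition across replicate wells exceeding the computed hit threshold, cut at about 13% in these data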;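 also: light from luciferase halves that rejoin when HNF4 fusion proteins dimerize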
Target sequence (P41235 whole entry, looked up, the tested form may be a part): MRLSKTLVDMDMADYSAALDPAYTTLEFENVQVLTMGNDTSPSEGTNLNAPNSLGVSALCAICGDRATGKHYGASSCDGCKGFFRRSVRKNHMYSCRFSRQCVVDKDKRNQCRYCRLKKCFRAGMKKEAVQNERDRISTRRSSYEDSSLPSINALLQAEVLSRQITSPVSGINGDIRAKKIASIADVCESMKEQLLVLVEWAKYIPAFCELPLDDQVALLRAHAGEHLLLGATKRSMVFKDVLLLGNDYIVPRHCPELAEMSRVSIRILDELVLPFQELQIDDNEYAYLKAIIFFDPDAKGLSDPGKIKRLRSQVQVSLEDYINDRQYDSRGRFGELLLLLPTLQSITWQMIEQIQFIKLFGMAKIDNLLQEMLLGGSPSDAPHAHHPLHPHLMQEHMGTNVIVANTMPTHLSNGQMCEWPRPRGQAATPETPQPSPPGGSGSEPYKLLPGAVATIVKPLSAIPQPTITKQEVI
A number is an active result; 0 = inactive; - = no result shown. Only some compounds are listed: those with a hit (about 3% of all), similar ones and a draw of the others.

SMILES	ABHD5 PLIN5 PPI	TRPM1 prom inh	KKLEB cytotox	HIF-2a block	CF NFkB block	Peg3 prom inh	ABHD5-PLIN5 conf	HNF4 split-luc
O=C1/C(=C/c2ccncc2)CCC/C1=C\c1ccncc1	99	96	0	93	86	101	104	109
CCCCCCCCN1C(=O)[C@H](CC(=O)NCc2ccc(C)o2)C[C@@]2(C(=O)OC)CCCCC=C12	36	-	-	0	-	-	23	0
O=[N+]([O-])c1ccc(N2N=C(c3ccco3)CC2c2ccccc2)cc1 (stereo not given)	29	0	0	0	0	0	0	24
CCCC1CCC(C(=O)n2nc(N)c3cc4ccc(OC)cc4nc32)CC1 (stereo not given)	0	-	0	0	0	0	-	-
CCOC(=O)Cn1c(=N)n(CCOc2ccc3ccccc3c2)c2ccccc21	25	0	0	0	0	0	0	0
Cc1ccc(S(=O)(=O)n2cccc2/C=C/[N+](=O)[O-])cc1	46	-	0	0	0	0	101	102
O=C(O)CCS(=O)(=O)c1nc(-c2cccs2)cc(C(F)(F)F)n1	27.6	0	0	0	0	0	58.7	66.2
CCC(c1nnnn1Cc1ccco1)N(Cc1cc2cc(C)cc(C)c2[nH]c1=O)CC1CCCO1 (stereo not given)	27.6	0	0	0	0	0	0	0
CCOC(=O)c1[nH]c2ccc(Cl)cc2c1-c1ccccc1	0	0	0	0	0	0	-	-
Cc1ccccc1NC(=O)CSc1nc2ncc(Cl)cc2[nH]1	0	0	0	0	0	0	-	-
COc1ccc(CNC(=O)C[C@H]2C[C@H](C(=O)N3CCOCC3)[C@@]3(CCC4CCCC4)c4[nH]c5cc(-c6ccco6)ccc5c4CCN3C2=O)cc1OC	28.9	0	0	0	0	0	0	12.6
Nc1nonc1-n1nnc(C(=O)N/N=C/c2ccccc2F)c1CN1CCc2ccccc21	0	0	0	0	0	0	-	-
CC1(C)C[C@H](O)[C@]2(CO)CC[C@]3(C)C(=CCC4[C@@]5(C)CC[C@H](O)C(C)(C)C5CC[C@]43C)[C@@H]2C1 (stereo not given in full)	0	-	0	0	0	0	-	-
O=C(O)CCC(=O)Nc1sc2c(c1C(=O)Nc1ccccc1)CCCCC2	24	0	0	0	0	0	0	0
Cc1ccc2nc(C(C)(C)C)c(Cc3ccsc3)n2c1	40	-	0	0	0	0	55	48
O=C1C(O)=C(O)C(=O)c2ccccc21	42.4	0	0	0	0	0	0	67.3
COc1ccc(C(=O)OCc2ccccc2C#N)cc1S(=O)(=O)N1CCOCC1	0	-	0	0	0	0	-	-
Cc1ccc(NS(=O)(=O)c2ccc(N3CCN(c4ccc(O)cc4)CC3)c([N+](=O)[O-])c2)c(C)c1	35	0	0	0	0	0	0	0
CC(C)NC(=O)N(C)C[C@H]1OCc2cnnn2CCCC(=O)N([C@H](C)CO)C[C@H]1C	0	-	0	0	0	0	-	-
Cc1ccc2cc(C)c(SCC(=O)NCc3ccco3)nc2c1	0	0	0	0	0	0	-	-
CC1Sc2ccc(S(=O)(=O)N3CCC(C(=O)NCc4ccc(Cl)cc4)CC3)cc2NC1=O (stereo not given)	26.7	0	0	0	0	0	43.5	-
COc1ccc(/C=N/NC(=O)c2ccc(-c3ccccc3)cc2)cc1O	0	0	0	0	0	0	-	-
COc1cccc(NC(=O)CCc2nnc3ccc(NCc4ccco4)nn23)c1	28.8	0	0	0	0	0	0	0
O=C(/C=C/c1ccco1)c1cccc([N+](=O)[O-])c1	28.6	0	0	0	0	0	45.8	29.9
Cc1cccc(OCC(=O)NCC(C)(C)N2CCOCC2)c1	0	0	0	0	0	0	-	-
SMILES	ABHD5 PLIN5 PPI	TRPM1 prom inh	KKLEB cytotox	HIF-2a block	CF NFkB block	Peg3 prom inh	ABHD5-PLIN5 conf	HNF4 split-luc
CCc1cccc2c(C(=O)CSc3nncn3-c3ccccc3OC)c[nH]c12	24	0	0	0	0	0	0	0
CC1CCN(C(=O)c2[nH]cnc2C(=O)Nc2nccs2)CC1	0	0	0	0	0	0	-	-
Cc1ccc(NC(=S)NCc2ccccn2)cc1	0	0	0	0	0	0	-	-
O=C(/C=C/[C@H]1O[C@@H](n2ccc(=O)[nH]c2=O)[C@H](O)[C@@H]1O)NCCc1c[nH]c2ccccc12	0	-	0	0	0	0	-	-
O=C(c1ccco1)N1CCCN(C(=O)c2ccco2)CC1	0	0	0	0	0	0	-	-
Clc1ccc(Cl)c(OCCCCNCc2ccccc2)c1	27.2	0	0	0	0	0	0	0
CCc1ccc(-c2nc(SCC(=O)N(C)C3CCS(=O)(=O)C3)n[nH]2)cc1 (stereo not given)	0	0	0	0	0	0	-	-
CCc1c(C)sc(NC(=O)c2cccs2)c1C#N	24	0	0	0	0	0	0	0
CCCCCCCCN1[C@@H](CC(=O)O)c2cc(C(F)(F)F)ccc2S1(=O)=O	29.9	0	0	0	0	0	33.4	16.2
NS(=O)(=O)c1ccc(N2CCCCCC2)c([N+](=O)[O-])c1	74	0	0	0	0	0	0	13
CCN1/C(=C/c2ccc3ccccc3[n+]2CC)C=Cc2ccccc21	40.8	101.6	0	66.2	0	86.5	55.5	53.3
COc1ccccc1NC(=S)N(CCCN(C)C)Cc1cc2cc3c(cc2[nH]c1=O)OCO3	0	0	0	0	0	0	-	-
CC(=O)c1ccc(N2CCN(S(=O)(=O)c3ccc4c(c3)NC(=O)CC(=O)N4)CC2)cc1	0	0	0	0	0	0	-	-
CCN(CC)C(=O)[C@H]1C[C@H](CC(=O)NCCc2ccccn2)C(=O)N2CCc3c([nH]c4cc(-c5ccco5)ccc34)[C@]12C	24.0	0	0	0	0	0	0	0
O=[N+]([O-])c1cc(-c2nc(-c3ccncc3)no2)cc([N+](=O)[O-])c1	0	0	0	0	0	0	-	-
c1cc2cc(CNc3nc(NCC4CC4)nc4ccsc34)ccc2o1	0	-	0	0	0	0	-	-
CC(CCC(=O)O)C1CC[C@H]2C3CCC4CC(=O)CCC4(C)[C@H]3CC(=O)C12C (stereo not given in full)	0	0	0	0	0	0	-	-
CCOc1cc(N2CCOCC2)c(OCC)cc1NC(=O)CSc1ncn[nH]1	0	0	0	0	0	0	-	-
